A selection: hits, their analogues and other compounds. The true share with any hit is near 13%.
Shiga toxin inh – A qHTS for Small Molecule Inhibitors of Shiga Toxin | hit rate 9.2% among 290,000 | inhibition, % at 38.7 µM | Vero cells, Shiga toxin protein synthesis inhibition reporter; in the data active = inhibition mostly above about 28%, no sharp cut-off; inactive = mostly below about 43%; note: 0% is about no effect
Lassa entry inh – qHTS for Inhibitors of binding or entry into cells for Lassa Virus; Lassa virus pseudotype entry inhibition, cell reporter; hit rate 1.2% among 300,000; Potency, µM (series often up to 37.9 µM), inactives show at the top dose activity change, negative = inhibition, usual class: inhibitors; calls by dose curve; tested in HEK293 cells; note: potency is the fitted concentration of half-maximal effect; % is set by controls: 0 for no effect and ±100 for the full control effect; nearly all actives have a fitted effect of over 50% in size
HCV inh – qHTS Assay for Inhibitors of Hepatitis C Virus (HCV). Huh7.5.1 HCVcc-Cre infection, luciferase reporter, 44 h. Potency, µM (top dose mostly 41.8 µM), without a hit: at the highest dose activity change, negative = inhibition, actives largely listed as inhibitors. hit rate 3.4% among 340,000. AID 651820, 2012; active = well fitted inhibition curve with a large enough effect; inconclusive = small, poorly fitted or top-dose-only effect, or another doubt; inactive = no such curve, though single readings can be large or run the other way; note: potency is the fitted concentration of half-maximal effect; % is set by controls: 0 for no effect and ±100 for the full control effect
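After 44 h co-culture of compound, cells and HCVcc-Cre (~0.5 moi), substrate is added for 15 min at room temperature and luciferase measured over 15 sec. Cells were seeded at 1,000/well and pre-cultured 4 h.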
FMDV antiviral – High Throughput Screening for Foot and Mouth Disease Virus Antivirals. hit rate 1.2% among 410,000. Potency, µM (highest dose often 57.9 µM), inactives show at the top dose activity change, negative = inhibition, most hits filed as inhibitors. FMDV antiviral cell-based qHTS; calls by dose curve; tested in HEK293T cells; note: read-out not given here; potency is the fitted concentration of half-maximal effect; % is set by controls: 0 for no effect and ±100 for the full control effect; nearly all actives have a fitted effect of over 45% in size
Cycloheximide cs – Cycloheximide Counterscreen for Small Molecule Inhibitors of Shiga Toxin; cell reporter, cycloheximide protein synthesis inhibition counterscreen; max response, %; hit rate 12% among 300,000; AID 2314, 2010; in the data active = max response mostly above about 13%, no sharp cut-off; inactive = mostly below about 14%; note: read at 38.3 µM for the half of the compounds with a filed dose; 0% is about no effect
Marburg entry inh – qHTS for inhibitors of binding or entry into cells for Marburg Virus. hit rate 1.8% among 300,000. Potency, µM (series often up to 37.8 µM), without a hit: at the highest dose activity change, negative = inhibition, usual class: inhibitors. Marburg virus pseudotyped entry inhibition, cell reporter; calls by dose curve; tested in HEK293 cells; note: potency is the fitted concentration of half-maximal effect; % is set by controls: 0 for no effect and ±100 for the full control effect
Active calls of the source: *; ? = inconclusive; . = no result given; + = active, no number; ! = not active in a repeat; [ ] = another dose, or the depositor's remark.

SMILES | Shiga toxin inh | Lassa entry inh | HCV inh | FMDV antiviral | Cycloheximide cs | Marburg entry inh
COC(=O)COc1ccc(S(=O)(=O)NCc2ccccn2)cc1 | -4 | 0%[46.1 µM] | 20% | -2% | 9 | -1%[46.1 µM]
COC(=O)c1cc(=O)n(-c2ccc(F)cc2)c(=Nc2ccc(F)cc2)s1 | -22 | -17% | ? | 22µM* | -8 | ?
CC(O)(c1ccccc1)C(C(c1ccccc1)N1CCOCC1)N1CCOCC1 (stereo not given) | . | -3% | 13% | -22% | . | -15%
Cc1cc(Cl)c(OCCCN2CCCCC2)c(Br)c1 | 1 | ? | ? | -5% | 0 | ?
COc1ccc(CNC(=O)c2ccc3c(c2)N(C)CCS3)cc1 | 23 | . | -12% | 3% | + | .
CCN1CCC2(CCN(C(=O)c3cc(COc4cc(C)ccc4C)on3)C2)C1 (stereo not given) | 3 | . | ? | -14% | 10 | .
Fc1cccc(Nc2ncnc3c2cnn3-c2ccccc2)c1 | 80* | . | ? | -17% | 30* | .
CCCCCCCC(=O)N/N=C(\C)c1ccc(O)cc1O | -2 | ? | -24% | -25% | -4 | 3%
Cc1cnc(-n2ncc(C(=O)NCc3ccccn3)c2C2CC2)nc1-c1cccs1 | . | . | . | -11% | . | .
CN1C(=O)[C@@H]2[C@@H]3C[C@@H]([C@H]4ON=C(c5ccc(Cl)cc5)[C@@H]34)[C@@H]2C1=O | -11 | 12% | -10% | ? | -3 | 1%
CCN1C(=O)/C(=C\N2CCCCCC2)SC1=S | 23 | ? | -26% | 3% | 15* | 1%
COc1ccc(CNc2nc(-c3ccc(N(C)C)cc3)nc3ccccc23)c(OC)c1 | . | . | . | -4% | . | .
COc1ccc(CN2CCc3ccccc3C2)cc1Br | 4 | . | -11% | -12% | 6 | .
COc1ccc(OC)c(NC(=O)c2cc3n(n2)C(C(F)(F)F)CC(c2ccc4c(c2)OCO4)N3)c1 (stereo not given) | 19 | -7% | 32µM* | 0% | 8 | 2%
CCOc1nc(-c2ccncc2)nc2ccccc12 | -3 | 9% | ? | -17% | -2 | ?
CC(C)(C)C(=O)Nc1nnc(-c2ccncc2)o1 | -13 | -23% | 5% | -5% | -2 | 0%
O=C(CC1C(=O)NCCN1Cc1cccc(Oc2ccccc2)c1)NCCc1ccncc1 (stereo not given) | -7 | . | 5% | -13% | -1 | .
Cc1cc(N2CCCC2)c(F)cc1/C=C\[N+](=O)[O-] | 5 | ? | 5% | 22µM* | 21 | -11%[46.1 µM]
COc1ccc(OC)c(/C=N/NC(=O)CCN2CCN(C(c3ccccc3)c3ccccc3)CC2)c1 | 22 | ? | 10µM* | 0% | 5 | 10µM*
CCOC(=O)c1ccc(S(=O)(=O)Nc2ccc(N3CCOCC3)cc2)cc1 | -8 | ? | -12% | -2% | -2 | -4%[46.1 µM]
CCOCCCNC(=O)Cc1ccc(F)cc1 | -8 | -2% | . | . | -4 | 5%
Cc1ccc(/C(N)=N/OC(=O)CCC2CCCC2)cc1 | 3 | 7% | 0% | 36% | -3 | 2%[46.1 µM]
COc1ccc(/C=C/C(=O)Nc2ccc(OC)nc2)cc1 | 44 | 19% | -27% | 2% | 19 | 0%
Cc1cccc(C)c1OCc1cc(C(=O)NCc2cn(C)nc2C)no1 | 8 | -25% | ? | -23% | 13* | -6%
Cc1nc2cc(-c3ccccc3)nn2c(N)c1-c1ccccc1 | . | . | -11% | -18% | . | .
SMILES | Shiga toxin inh | Lassa entry inh | HCV inh | FMDV antiviral | Cycloheximide cs | Marburg entry inh
CCN(CC(=O)Nc1c(F)cccc1F)C(=O)CNC(=O)c1ccc(C)s1 | 65* | -5% | . | 3% | 51* | 6%
O=S(=O)(CCSc1nc2ccccc2o1)c1nc2ccccc2s1 | -13 | ? | 11µM* | 16µM* | -3 | ?
Cc1cc(F)ccc1NC(=O)c1sc2nc(-c3cccs3)ccc2c1N | . | 20%[46.1 µM] | . | -18% | . | 4%[46.1 µM]
CCOC(=O)N1CCN(C(=O)CSc2ccc(-c3ccccc3)nn2)CC1 | 35 | -1% | -24% | -13% | 8 | ?
CCOC(=O)c1ccc(NC(=O)c2nc(S(=O)(=O)Cc3ccccc3)ncc2Cl)cc1 | 8 | ? | 10µM* | 35µM* | 14 | 11µM*
C/C(=N\NC(=O)c1c(Cl)cnn1C)c1cccc(NC(=O)c2ccc(C)cc2)c1 | 109* | . | -29% | 2% | 21* | .
CCNc1nc2c(c(=O)n(C)c(=O)n2C)n1CC(O)COc1ccccc1 (stereo not given) | . | 8%[46.1 µM] | . | 22µM* | . | 22%[46.1 µM]
O=S1(=O)CC(N2CCN(Cc3ccccc3F)CC2)CN1Cc1cn(Cc2ccc(C(F)(F)F)cc2)nn1 (stereo not given) | . | . | . | -28% | . | .
O=C(CSc1nc2ccccc2o1)N1CCOCC1 | 42* | . | 17% | 30% | 27* | .
O=C(NCC(=O)N1CCCCC1)c1ccc2ccccc2c1 | 34 | . | 2% | 38% | 34* | .
O=C(Nc1nc2c(s1)CCCC2)c1ccc(S(=O)(=O)N2CCCc3ccccc32)cc1 | 11 | ? | ? | ? | 10* | 23µM*
CSc1ccccc1OCc1cc(C(=O)NCCc2nc(C)cc(C)n2)no1 | 43* | . | ? | 0% | 24* | .
Cc1cc(C(=O)N/N=C/c2ccc(Br)o2)n[nH]1 | 31 | . | 4% | 20% | 11 | .
CN1CCN(CC(=O)Nc2nnc(-c3cccs3)s2)CC1 | 10 | 24% | 4% | -5% | -1 | 18%
Cc1c(C#N)c(O)[nH]c(=O)c1N=Nc1ccc(S(N)(=O)=O)cc1 | -1 | 0%[46.1 µM] | 0% | -6% | -6 | 4%[46.1 µM]
Nc1c(C(=O)Nc2cccc(C(=O)O)c2)sc2nc3c(cc12)CCCC3 | 49 | 3.2µM* | 4% | 6.3µM* | 18* | ?
COC(=O)CNC(c1ccccc1)c1cc(Cl)ccc1NC(=O)c1cccc(Cl)c1 (stereo not given) | -3 | 9% | -25% | 0% | -2 | 10µM*
O=C(N/N=C\c1ccc(Cl)s1)c1cccs1 | 85 | ? | 4% | 61% | 43* | -14%
Cc1ccc2c(CN(C)Cc3cccc(Cl)c3)cc(=O)oc2c1C | 33 | ? | ? | 3% | 6.4* | ?
O=Cc1cnc(N2CCOCC2)nc1 | 28 | 13% | -3% | -9% | 1 | ?
CCCCC(=O)Nc1ccc2c(c1)nc1n2CCOC1 | 89* | 4% | 9% | 55% | 20* | -2%

Screening results as filed in PubChem BioAssay.
